Vaccinia mCherry = qHTS for Stage-Specific Inhibitors of Vaccinia Orthopoxvirus: mCherry Reporter Primary qHTS. Potency, µM (doses to about 36.5 µM), actives largely listed as inhibitors. Vaccinia virus mCherry reporter infection, fluorescence. 310,000 tested, 0.63% active; calls by dose curve; tested in A549 cells; further: nearly all actives have a fitted effect of over 35% in size
VACV Venus inh = qHTS for Stage-Specific Inhibitors of Vaccinia Orthopoxvirus: Venus Reporter Primary qHTS. 330,000 tested, 0.46% active. Potency, µM (series often up to 36.5 µM), actives largely listed as inhibitors. Vaccinia virus Venus reporter expression, fluorescence. AID 720580, 2013; calls by dose curve; tested in A549 cells; further: nearly all actives have a fitted effect of over 30% in size
HCMV antiviral = qHTS Assay for inhibitors of the human cytomegalovirus (HCMV); HFF cells, HCMV-luciferase reporter, 72 h; stronger effect = lower value; activity change, negative = inhibition, % at 57.5 µM; 410,000 tested, 4.5% active; in the data active means activity change below about -60%; inconclusive means no clear call, values can overlap the other calls; inactive means above about -39%
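Screen run at 2 compound doses on HFFs infected with reporter HCMV, MOI 1 PFU/cell. Luciferase activity from cell lysates at 72 h post infection gave inhibition relative to buffer-only and Salinomycin wells.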
HCV inh = qHTS Assay for Inhibitors of Hepatitis C Virus (HCV); Potency, µM (series often up to 41.8 µM), hits mostly inhibitors; Huh7.5.1 HCVcc-Cre infection, luciferase reporter, 44 h; 340,000 tested, 3.4% active; active means well fitted inhibition curve with a large enough effect; inconclusive means small, poorly fitted or top-dose-only effect, or another doubt; inactive means no such curve, though single readings can be large or run the other way
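Infectious HCV cell culture screen: compound-treated cells (1,000/well, pre-plated 4 h) are infected with HCVcc-Cre at roughly 0.5 moi and grown 44 h. Infection is quantified by luciferase signal after 15 min substrate incubation at room temperature.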
LASV entry inh = qHTS for Inhibitors of binding or entry into cells for Lassa Virus; Lassa virus pseudotype entry inhibition, cell reporter; Potency, µM (titrated, usually from 37.9 µM), hits mostly inhibitors; 300,000 tested, 1.2% active; AID 540256, 2011; calls by dose curve; tested in HEK293 cells; further: nearly all actives have a fitted effect of over 50% in size
MARV entry inh = qHTS for inhibitors of binding or entry into cells for Marburg Virus; Potency, µM (series often up to 37.8 µM), actives largely listed as inhibitors; 300,000 tested, 1.8% active; Marburg virus pseudotyped entry inhibition, cell reporter; calls by dose curve; tested in HEK293 cells
Of the large screens only hits and unclear results are named; the others gave an inactive call; ! = repeats disagree. Most compounds without a hit are left out; they make up all but 7.8% or so of the library.

O=C1C=CN(S(=O)(=O)c2ccc(F)cc2)C(c2cccs2)C1 (centres undefined)	none (no result: Vaccinia mCherry, VACV Venus inh, HCV inh, LASV entry inh, MARV entry inh)
O=C(Cn1c(=O)c2cccn2c2ccccc21)Nc1cc(F)ccc1F	HCV inh 11µM, LASV entry inh inconclusive (no result: MARV entry inh)
Cc1ccc(C(=O)CC2(O)C(=O)N(Cc3ccccc3Cl)c3ccccc32)o1 (centres undefined)	none
COc1ccc(NC(=O)COc2ccccc2)cc1Cl	HCV inh inconclusive
Clc1ccc2[nH]cc(-c3nnnn3-c3ccc4ccccc4c3)c2c1	HCMV antiviral -62, HCV inh inconclusive, MARV entry inh inconclusive
CN(C)c1ccc(C=c2c3ccccc3n3c2c2c([n+]3C)CCCC2)cc1	Vaccinia mCherry 3.16µM, VACV Venus inh 6.31µM, HCMV antiviral -99.5, HCV inh inconclusive, LASV entry inh 7.94µM, MARV entry inh 4.47µM
O=c1[nH][nH]c(-c2ccccc2O)c1C(C[N+](=O)[O-])c1ccc(Br)cc1 (centres undefined)	HCMV antiviral inconclusive, HCV inh inconclusive, LASV entry inh inconclusive, MARV entry inh inconclusive
Cc1ccccc1C(=O)N1CC(=O)Nc2ccc(Cl)cc2C1c1ccccc1 (centres undefined)	none (no result: HCV inh)
N#CCCn1cc(CNCc2cccnc2)c(-c2ccccc2)n1	none (no result: HCMV antiviral, HCV inh, LASV entry inh, MARV entry inh)
COc1ccc(CCNC(=O)c2cc(C3CC3)nc3c2cnn3C(C)C)cc1	HCV inh 10µM (no result: Vaccinia mCherry, VACV Venus inh, LASV entry inh, MARV entry inh)
CN(C)c1ccc(C=c2c3ccccc3n3c2cc(-c2ccc(Cl)cc2)[n+]3C)cc1	HCMV antiviral -99.2, HCV inh inconclusive, LASV entry inh inconclusive, MARV entry inh inconclusive
CC(C)CCNC(=O)CN1C(=O)c2cccnc2Sc2ccccc21	none (no result: HCV inh, MARV entry inh)
NS(=O)(=O)c1ccc(CCNc2ccn3nc(-c4cccc(C(F)(F)F)c4)cc3n2)cc1	Vaccinia mCherry 8.9µM, VACV Venus inh inconclusive (no result: HCV inh, LASV entry inh, MARV entry inh)
CCOC(=O)/C(=C\Nc1cccc(OCc2ccccc2)c1)NC(=O)c1ccccc1	HCMV antiviral -60 (no result: Vaccinia mCherry, VACV Venus inh, HCV inh, LASV entry inh, MARV entry inh)
COC(=O)/C=C/c1sc2nc(C)cc(C)c2c1N=CN(C)C	HCMV antiviral -68, MARV entry inh inconclusive
Cc1cc(C)cc(-n2ccn(CC(=O)Nc3cc(C)ccc3C)c(=O)c2=O)c1	none (no result: HCV inh, MARV entry inh)
N#Cc1c(NC(=O)c2ccccc2)sc2c1CCCCC2	HCV inh inconclusive, LASV entry inh inconclusive, MARV entry inh inconclusive (no result: Vaccinia mCherry)
Cc1ccc(Oc2ccc(S(=O)(=O)N3CCOCC3)cc2C(N)=O)c(-n2nc3ccccc3n2)c1	VACV Venus inh inconclusive, HCMV antiviral -84.9, LASV entry inh inconclusive, MARV entry inh inconclusive (no result: Vaccinia mCherry)
O=C(COc1cc(F)ccc1[N+](=O)[O-])Nc1cc(S(=O)(=O)N2CCCC2)ccc1Cl	HCV inh 14µM
O=C(c1ccc(S(=O)(=O)N2CCCCC2)cc1)N1CCN(Cc2ccc3c(c2)OCO3)CC1	HCV inh inconclusive, MARV entry inh inconclusive
C/C(=N\NC(=S)NC(C)C)c1ccc2c(c1)OCCO2	Vaccinia mCherry inconclusive, HCMV antiviral inconclusive, HCV inh inconclusive, LASV entry inh inconclusive, MARV entry inh inconclusive
COc1ccccc1C(CC(=O)Nc1ccc(C)c(C)c1)c1ccc(OC(C)C)cc1 (centres undefined)	HCMV antiviral -60.7, HCV inh inconclusive, MARV entry inh inconclusive
CC(C)OCCCn1c(SCC(=O)Nc2ccc(F)cc2)nc2c(sc3ccccc32)c1=O	none (no result: HCV inh, MARV entry inh)
COc1ccc(OC)c(C(c2nnnn2C2CCCC2)N2CCN(c3ccccc3F)CC2)c1 (centres undefined)	HCV inh inconclusive, LASV entry inh inconclusive, MARV entry inh 10µM (no result: Vaccinia mCherry)
CCOc1cccc2sc(Cl)nc12	LASV entry inh inconclusive, MARV entry inh inconclusive
N#Cc1ccc(CN2CCN(C(=O)CC(NC(=O)c3ccccc3)c3ccccc3)CC2)cc1 (centres undefined)	none
Cn1cnc(S(=O)(=O)N2CCC[C@@H]2c2noc3ccccc23)c1	none (no result: Vaccinia mCherry, VACV Venus inh, HCV inh, LASV entry inh, MARV entry inh)
Cc1cc(C)c2cc(C#N)c(N3CCCN(C(=S)NCCCN(C)C)CC3)nc2c1	HCV inh 11µM, MARV entry inh inconclusive
COc1ccc(NC(=O)c2oc3ccccc3c2NC(=O)COc2ccc(C(C)C)cc2)c(OC)c1	none (no result: HCV inh)
Cc1ccccc1-c1nc2c(=O)n(C)c(=O)nc-2n(C)n1	Vaccinia mCherry 2.8µM, VACV Venus inh 0.89µM (no result: HCMV antiviral, HCV inh, LASV entry inh, MARV entry inh)
c1ccc(Sc2nc(N3CCCCC3)nc(N3CCCCC3)n2)nc1	HCV inh 10µM (no result: Vaccinia mCherry, VACV Venus inh)
Brc1ccc(C2=Nn3c(nnc3-c3ccncc3)SC2)cc1	none (no result: Vaccinia mCherry, VACV Venus inh, HCMV antiviral, HCV inh, LASV entry inh)
Cc1ccc(C(=O)N/N=C\c2ccc(-c3ccc(Cl)c(Cl)c3)o2)cn1	VACV Venus inh inconclusive, HCMV antiviral inconclusive, LASV entry inh inconclusive, MARV entry inh inconclusive
COC(=O)c1ccccc1NC(=O)c1ccccc1OC	HCV inh 11µM (no result: Vaccinia mCherry)
Cc1cc2oc(C(=O)N(Cc3ccc(N(C)C)cc3)Cc3ccco3)c(C)c2cc1Cl	none (no result: HCV inh)
Cc1cccc(N2CCN(CCCNc3ncnc4onc(-c5ccc(F)cc5)c34)CC2C)c1 (centres undefined)	none (no result: HCV inh, MARV entry inh)
COc1ccc2c(c1)-c1c(ssc1=S)C(C)(C)N2	HCMV antiviral -88.7, HCV inh inconclusive
Cc1ccc(Cl)cc1N1CCN(CCCNC(=O)C2COc3ccccc3C2)CC1 (centres undefined)	none (no result: HCV inh, MARV entry inh)
CCOc1ccc(-n2nc(CO)c(C(=O)NCc3cccs3)n2)cc1	LASV entry inh inconclusive (no result: HCV inh)
N#Cc1ccc(CN2CCN(C(=O)CNC(=O)Cc3cccc4ccccc34)CC2)cc1	Vaccinia mCherry inconclusive, HCMV antiviral -68.0, HCV inh inconclusive, LASV entry inh inconclusive, MARV entry inh inconclusive
COC(=O)c1cccc(C(=O)N2CCc3c(C(=O)OC)c(OCc4ccccn4)cc(=O)n3CC2)c1	none (no result: HCMV antiviral, HCV inh, LASV entry inh, MARV entry inh)
O=C(c1ccc(Cl)nc1)c1cccs1	none (no result: HCMV antiviral)
CCOc1ccc(Nc2c(S(=O)(=O)c3ccc(Cl)cc3)cnc3ccc(OC)cc23)cc1	HCMV antiviral inconclusive (no result: HCV inh, LASV entry inh)
CCOc1ccc(CC(=O)Nc2c(C(=O)c3ccc(C)cc3)oc3ccccc23)cc1OCC	HCMV antiviral -63, MARV entry inh inconclusive (no result: HCV inh)
CCOC(=O)c1c(C)c(C(=O)NCCc2ccc(OC)cc2)c(C)n1C	none (no result: HCV inh, LASV entry inh)
O=S(=O)(c1cccc(Cl)c1)N1CCCC1	HCMV antiviral -107 (no result: Vaccinia mCherry, VACV Venus inh)
CCOCCCNC(=S)N1CCCN(c2nc3c(C)c(C)ccc3cc2C#N)CC1	HCV inh 10µM, MARV entry inh inconclusive

Source: PubChem BioAssay
